# Data from PubChem BioAssay (NCATS).
# Values without a mark were called inactive. Records with an inconclusive call do not appear. Entries that show only a call come without a potency. Active and inactive are the calls of the source. Calls come from the whole dose curve; as a rule, active = well fitted curve in the direction sought with a large enough effect; inconclusive = small, poorly fitted or top-dose-only effect, or another doubt; inactive = no such curve, though single readings can be large; an effect the other way counts as inactive or inconclusive.
# Assays:
# [1] = system: Zika virus NS2B-NS3 protease; assay: Primary screen GU AMC qHTS for Zika virus inhibitors (AID 1347154); conditions: Zika NS2B-NS3 unlinked protease, AMC fluorogenic substrate; series mostly up to 54.1 µM; note: nearly all actives have a fitted effect of over 70% in size; note: potency is the fitted concentration of half-maximal effect
# Method in brief: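 Fluorogenic AMC-substrate cleavage by noncovalent NS2B-NS3 protease complex (25 nM, pH 8.0 Tris buffer with Tween 20) followed for 15 minutes at room temperature (~20% conversion). Percent inhibition from ex340/em450 signal change, fitted by 4-parameter Hill equation.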
# [2] = system: Zika virus NS2B-NS3 protease (unlinked); assay: Optimization of GU AMC qHTS for Zika virus inhibitors: Unlinked NS2B-NS3 protease assay (AID 1347151); conditions: recombinant ZIKV NS2B-NS3 protease, fluorogenic AMC substrate; series mostly up to 52.5 µM; note: nearly all actives have a fitted effect of over 80% in size
# Method in brief: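 In this qHTS, compounds acted on 25 nM unlinked Zika NS2B–NS3 in pH 8.0 Tris/Tween buffer. Cleavage of an AMC peptide ran 15 min at room temperature, to about 20% conversion.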
# [3] = target: Lysine-specific demethylase 5B (Homo sapiens) (UniProt Q9UGL1); assay: Optimization screen for KDM5B Histone Demethylases FDH coupled qHTS against the LOPAC library (AID 1347166); conditions: KDM5B demethylation, FDH-coupled NADH fluorescence (FDH is formaldehyde dehydrogenase); series mostly up to 57.5 µM
# Chain of Lysine-specific demethylase 5B (Homo sapiens) (Q9UGL1 whole entry, looked up): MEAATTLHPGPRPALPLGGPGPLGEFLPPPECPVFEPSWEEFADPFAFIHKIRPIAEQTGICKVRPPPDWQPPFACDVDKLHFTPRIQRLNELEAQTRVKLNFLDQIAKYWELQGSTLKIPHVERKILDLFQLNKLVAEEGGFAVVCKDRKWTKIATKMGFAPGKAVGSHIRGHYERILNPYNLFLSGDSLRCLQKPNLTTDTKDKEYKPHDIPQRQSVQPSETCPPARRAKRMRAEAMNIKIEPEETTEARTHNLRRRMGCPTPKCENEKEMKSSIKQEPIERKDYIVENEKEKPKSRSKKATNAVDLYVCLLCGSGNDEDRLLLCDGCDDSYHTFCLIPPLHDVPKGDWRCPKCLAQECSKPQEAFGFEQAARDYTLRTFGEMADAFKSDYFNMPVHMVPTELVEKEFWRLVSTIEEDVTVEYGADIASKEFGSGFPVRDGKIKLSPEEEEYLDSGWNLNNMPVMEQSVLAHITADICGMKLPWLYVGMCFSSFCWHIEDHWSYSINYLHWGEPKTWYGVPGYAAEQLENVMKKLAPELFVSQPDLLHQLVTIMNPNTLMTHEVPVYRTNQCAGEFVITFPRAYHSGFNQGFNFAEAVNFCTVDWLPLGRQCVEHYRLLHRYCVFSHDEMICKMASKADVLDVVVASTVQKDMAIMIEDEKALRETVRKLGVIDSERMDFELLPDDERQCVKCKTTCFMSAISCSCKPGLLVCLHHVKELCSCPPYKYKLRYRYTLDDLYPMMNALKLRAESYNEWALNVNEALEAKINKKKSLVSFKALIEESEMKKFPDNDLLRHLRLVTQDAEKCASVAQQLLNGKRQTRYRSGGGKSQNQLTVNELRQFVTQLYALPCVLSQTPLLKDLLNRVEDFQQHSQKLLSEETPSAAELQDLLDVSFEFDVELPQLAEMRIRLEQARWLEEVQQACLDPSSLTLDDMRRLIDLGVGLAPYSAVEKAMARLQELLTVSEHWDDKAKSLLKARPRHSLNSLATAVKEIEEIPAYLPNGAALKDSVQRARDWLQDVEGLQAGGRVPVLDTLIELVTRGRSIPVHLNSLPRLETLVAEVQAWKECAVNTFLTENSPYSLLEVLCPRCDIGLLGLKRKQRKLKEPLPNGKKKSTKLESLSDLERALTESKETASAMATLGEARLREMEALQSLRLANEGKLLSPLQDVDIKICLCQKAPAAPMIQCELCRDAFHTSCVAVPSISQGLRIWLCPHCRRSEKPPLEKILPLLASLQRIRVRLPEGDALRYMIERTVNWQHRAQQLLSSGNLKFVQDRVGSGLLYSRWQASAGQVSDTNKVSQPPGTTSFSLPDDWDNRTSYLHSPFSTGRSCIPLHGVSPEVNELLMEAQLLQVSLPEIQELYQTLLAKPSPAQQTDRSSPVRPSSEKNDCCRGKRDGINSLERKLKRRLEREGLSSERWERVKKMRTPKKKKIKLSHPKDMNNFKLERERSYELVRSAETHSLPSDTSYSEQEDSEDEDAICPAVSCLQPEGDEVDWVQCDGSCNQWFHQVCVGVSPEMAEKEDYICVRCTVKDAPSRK
# Method in brief: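 KDM5BDeltaAP (200nM final) preincubated 10 min with compound, then 12.5uM H3K4Me3, 25uM a-ketoglutarate, ascorbate, Fe(II), NAD+ and FDH added; 50mM HEPES pH 7.5, 0.01% Tween-20. NADH fluorescence (340/450 nm) change over 30 min, room temperature.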
# [4] = qHTS to identify inhibitors of the type 1 interferon - major histocompatibility complex class I in skeletal muscle: primary screen against the NCATS LOPAC collection (AID 1347405); conditions: iHSKM muscle cells, IFN-b-induced MHC-I HiBiT luminescence, 24 h; series mostly up to 45.9 µM;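 note: lytic HiBiT luminescence reporting HLA-B protein level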
# Method in brief: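 Luminescence from HiBiT fused to endogenous HLA-B in CRISPR-engineered human myoblasts served as the read-out. Cells received 4.0 ng/ml IFN-beta plus compound (seven concentrations, 1:4.3 steps, highest 46 uM final) for 24 hrs before lytic detection.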
# [5] = qHTS for inhibitors of adenylyl cyclases using a fission yeast platform: a pilot screen against the NCATS LOPAC library (AID 1347410); conditions: S. pombe CHP2027, fbp1-GFP fluorescence, 18 h, yeast expressing mammalian AC9 and human GNAS; series mostly up to 57.5 µM
# Method in brief: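 Inhibition of GNAS-stimulated AC9 activity in S. pombe was inferred from derepression of a PKA-repressed fbp1-GFP reporter, measured as cytometric fluorescence after 18 h at 30C with compounds at up to 57 µM.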
# [6] = qHTS to identify inhibitors of the type 1 interferon - major histocompatibility complex class I in skeletal muscle: primary screen against the NCATS Pharmaceutical Collection (AID 1347407); conditions: human skeletal muscle cells, IFN-b-induced MHC-I HiBiT luminescence, 24 h; series mostly up to 45.9 µM;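 note: luminescence of HiBiT knocked into endogenous HLA-B as interferon-induced MHC class I level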; note: potency is the fitted concentration of half-maximal effect
# Method in brief: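 A qHTS format is used: 8-point, 1:5 compound series with 46 uM top final concentration, applied alongside 4 ng/ml IFN-beta to HLA-B*08:01-HiBiT knock-in myoblasts. Luminescence is measured after 24 h treatment.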
# [7] = system: Zika virus NS2B-NS3 protease (linked construct); assay: Primary screen NINDS Rhodamine qHTS for Zika virus inhibitors (AID 1347160); conditions: purified NS2B-NS3 protease, Rhodamine110 substrate fluorescence; series mostly up to 57.1 µM; note: nearly all actives have a fitted effect of over 55% in size
# Method in brief: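 Purified NS2B-NS3 protease with the NS2B hydrophilic domain joined by a flexible linker (25 nM) in 10 mM Tris-HCl pH 8.0, 0.01% Tween 20, preincubated 15 min at RT with compound; Rhodamine110 peptide substrate 1.5 µM; fluorescence change over 15 min; 4-parameter Hill fit.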
# [8] = qHTS to identify inhibitors of the type 1 interferon - major histocompatibility complex class I in skeletal muscle: primary screen against the NCATS Mechanism Interrogation Plate v5.0 (MIPE) Libary (AID 1347411); conditions: iHSKM cells + IFN-b, HiBiT-tagged MHC-I luminescence, 24 h; series mostly up to 45.8 µM; note: nearly all actives have a fitted effect of over 65% in size
# Method in brief: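 Luminescence from HiBiT-tagged endogenous HLA-B*08:01 served as the MHC class I read-out. CRISPR-engineered C25cl48 human myoblasts received 4.0 ng/ml IFN-beta plus compound for 24 hrs, with an 11-point, 1:3 series topping at 46 uM final.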
# [9] = system: Zika virus NS2B-NS3 protease (unlinked complex); assay: Primary screen GU Rhodamine qHTS for Zika virus inhibitors: Unlinked NS2B-NS3 protease assay (AID 1347159); conditions: Recombinant ZIKV NS2B-NS3 protease, Rhodamine110 substrate fluorescence; series mostly up to 107 µM; note: nearly all actives have a fitted effect of over 60% in size
# Method in brief: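 Noncovalent NS2B hydrophilic domain/NS3 protease complex (25 nM final) in 10 mM Tris-HCl pH 8.0, 0.01% Tween 20, preincubated 15 min with compounds (up to 114 microM), then 1.5 microM Rhodamine110 substrate. Fluorescence change over 15 min fitted to 4-parameter Hill.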
# [10] = Confirmatory screen GU Rhodamine qHTS for Zika virus inhibitors qHTS (AID 1347157); conditions: purified enzyme assay, Rhodamine110 substrate fluorescence, 15 min; series mostly up to 114 µM; note: nearly all actives have a fitted effect of over 70% in size; note: potency is the fitted concentration of half-maximal effect
# Method in brief: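 A qHTS format was used, with compound concentrations ranging up to 114 microM. Each compound was preincubated with 25 nM NS2B-NS3 protease, and the substrate was then added at 1.5 microM. Curves were fitted with a 4-parameter Hill model.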
# [11] = Confirmatory screen NINDS Rhodamine qHTS for Zika virus inhibitors (AID 1347161); conditions: purified enzyme assay, Rhodamine110 substrate fluorescence, 15 min; series mostly up to 114 µM; note: nearly all actives have a fitted effect of over 60% in size; note: potency is the fitted concentration of half-maximal effect;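 for activity change, negative = inhibition: purified Zika NS2B-NS3 protease with linked NS2B cofactor domain and Rhodamine110 peptide substrate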
# Method in brief: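 In 10 mM Tris-HCl pH 8.0 containing 0.01% Tween 20, linked NS2B-NS3 protease (25 nM final) is exposed to test compounds for 15 min. Cleavage of 1.5 microM Rhodamine110 substrate is tracked by fluorescence over 15 min.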
# [12] = system: Zika virus NS2B-NS3 protease (linked); assay: 384 well plate NINDS AMC confirmatory qHTS for Zika virus inhibitors (AID 1347163); conditions: Recombinant NS2B-NS3 protease, Ac-VKTGKR-AMC fluorescence; series mostly up to 1 mM; note: potency is the fitted concentration of half-maximal effect; nearly all actives have a fitted effect of over 50% in size
# Method in brief: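 Linked NS2B-NS3 protease (final 5 nM, 30 nM or 60 nM) was preincubated with compounds (final up to 1 mM) for ~15 minutes. Ac-VKTGKR-AMC substrate (final 30 microM) then reacted for 25 minutes at room temperature in the dark. Fluorescence (ex 355/em 460 nm) was normalized to no-enzyme and no-inhibitor controls.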
# [13] = system: Zika virus NS2B-NS3 protease (linked construct); assay: 384 well plate NINDS Rhodamine confirmatory qHTS for Zika virus inhibitors (AID 1347164); conditions: rhodamine-110 peptide substrate fluorescence; note: potency is the fitted concentration of half-maximal effect; nearly all actives have a fitted effect of over 65% in size
# Method in brief: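 Cleavage of Ac-LKRR-Rhodamine 110 (10 microM final) by linked protease (final 5, 30 or 60 nM) was followed as fluorescence at 485/538 nm after 25 min, room temperature, dark. Compounds preincubated ~15 min.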
# [14] = Tertiary RLuc qRT-PCR qHTS assay for Zika virus inhibitors (AID 1347169); conditions: infected Vero cells, reporter luminescence, 48-72 h; series mostly up to 45.9 µM; note: top concentration of the series differs between compounds; nearly all actives have a fitted effect of over 55% in size
# Method in brief: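 Inhibition of ZIKV-RLuc replication in Vero cells, read as Renilla luminescence 1-1.5 hrs after live-cell substrate addition, following 48-72 hrs infection at MOI 1-2 in presence of compound.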
smiles,measurement,setting,value
CN1CCN(C2=Nc3cc(F)ccc3Cc3ccccc32)CC1,Potency,[1],inactive
O=C(NC1CCN(CCc2c[nH]c3ccccc23)CC1)c1ccccc1,Potency,[1],inactive
CN=C(N)NCCC[C@H](N)C(=O)O,outcome,[2],inactive
same,Potency,[1],inactive
same,outcome,[3],inactive
same,outcome,[4],inactive
same,outcome,[5],inactive
O=C1c2cccc3c2[C@H](CCC3)CN1[C@@H]1CN2CCC1CC2,Potency,[1],inactive
COc1cc(C)nc(-n2nc(C)cc2OC)n1,Potency,[1],inactive
CNCCCCOc1ccccc1Cc1ccccc1,Potency,[1],inactive
OCCOCCN1CCN(C2=Nc3ccccc3Sc3ccccc32)CC1,Potency,[1],inactive
CN(C)CCOC(c1ccc(Cl)cc1)c1ccccn1 (stereo not given),Potency,[1],inactive
CCCCCCCCOc1ccc(C(=O)c2ccccc2)c(O)c1,Potency,[1],inactive
O=C(Nc1ncc([N+](=O)[O-])s1)c1cccs1,Potency,[1],inactive
CN(C)CCN1C(=O)c2ccccc2N(C)c2ccccc21,Potency,[1],inactive
CCN(CC)CCOC(=O)C(Cc1cccc2ccccc12)CC1CCCO1 (stereo not given),Potency,[1],inactive
CC[C@H](c1ccc(O)cc1)[C@@H](CC)c1ccc(O)cc1,Potency,[1],inactive
CCCCCCCCCCCCCCCCO,Potency,[1],inactive
same,Potency,[6],inactive
O=C1[C@H](CC[C@H](O)c2ccc(F)cc2)[C@@H](c2ccc(O)cc2)N1c1ccc(F)cc1,Potency,[1],inactive
same,outcome,[7],inactive
same,Potency,[6],inactive
same,Potency,[8],inactive
CN(C)CCOC(=O)C(c1ccccc1)C1(O)CCCC1 (stereo not given),Potency,[1],inactive
same,Potency,[6],inactive
CCN(CC)CCNC(=O)COc1ccc(OC)cc1,Potency,[1],inactive
same,Potency,[6],inactive
Cc1ncc(CO)c(C=O)c1O,Potency,[1],14.4 µM (active)
same,Potency,[6],inactive
OC1C(O)C(O)C(O)C(O)C1O (stereo not given),Potency,[1],inactive
NS(=O)(=O)c1ccc(Cl)c(S(N)(=O)=O)c1,Potency,[1],inactive
same,Potency,[6],inactive
CC(=O)O[C@]1(C(C)=O)CC[C@H]2[C@@H]3C=C(Cl)C4=CC(=O)CC[C@]4(C)[C@H]3CC[C@@]21C,Potency,[1],inactive
CCC(C(=O)OCCOCCN(CC)CC)c1ccccc1 (stereo not given),Potency,[1],inactive
same,Potency,[6],inactive
COc1cc(C(=O)N2CCCCCCC2)cc(OC)c1OC,Potency,[1],inactive
CCCN(CCc1cccs1)[C@H]1CCc2c(O)cccc2C1,Potency,[1],inactive
CC(CNC1CCCCC1)OC(=O)c1ccccc1 (stereo not given),Potency,[1],inactive
same,Potency,[6],inactive
O=C(CCCN1CC=C(n2c(=O)[nH]c3ccccc32)CC1)c1ccc(F)cc1,Potency,[1],inactive
same,outcome,[9],inactive
same,outcome,[7],inactive
same,Potency,[6],inactive
CC[N+](C)(CC)CCOC(=O)C(O)(c1ccccc1)C1CCCCC1 (stereo not given),Potency,[1],inactive
same,Potency,[6],inactive
Cc1cc(-c2ccccc2)nnc1NCCN1CCOCC1,Potency,[1],inactive
same,Potency,[6],inactive
CC(=O)Oc1ccc(C)cc1,Potency,[1],inactive
Oc1c(Cl)cc(Cl)c(Cl)c1Cc1c(O)c(Cl)cc(Cl)c1Cl,Potency,[1],7.94 µM (active)
same,Potency,[10],15.8 µM (active)
same,Potency,[11],3.55 µM (active)
same,Potency,[12],35.5 µM (active)
same,Potency,[13],14.1 µM (active)
C[C@@]12C(=O)OC(=O)[C@]1(C)C1CCC2O1,Potency,[1],inactive
same,Potency,[6],13.3 µM (active)
CCCCNC(=O)NS(=O)(=O)c1ccc(N)cc1,Potency,[1],inactive
same,Potency,[6],inactive
O=C1C(O)=C(O)C(=O)C(O)=C1O,Potency,[1],inactive
same,Potency,[6],inactive
OC[C@H]1O[C@@H](Oc2ccc(O)cc2)[C@H](O)[C@@H](O)[C@@H]1O,Potency,[1],inactive
same,Potency,[6],inactive
CCCCC(CC)COC(=O)/C=C/c1ccc(OC)cc1 (stereo not given),Potency,[1],inactive
CCCCC(CC)CN1CN(CC(CC)CCCC)CC(C)(N)C1 (stereo not given),Potency,[1],inactive
same,Potency,[6],inactive
Cc1cccc(C)c1NC(=O)c1ccccc1C(=O)O,Potency,[1],inactive
same,Potency,[6],inactive
O=C(O)C(Cc1cc(I)c(O)c(I)c1)c1ccccc1 (stereo not given),Potency,[1],inactive
same,Potency,[11],50.1 µM (active)
same,Potency,[13],112 µM (active)
same,"activity change, negative = inhibition",[14],-2.94% [at 1.74 µM]
same,Potency,[6],inactive
C=C[C@H]1CN2CC[C@H]1C[C@H]2[C@H](O)c1ccnc2ccc(OC)cc12,Potency,[1],inactive
same,Potency,[10],inactive
same,outcome,[9],inactive
same,Potency,[11],inactive
same,Potency,[14],inactive
CC(=O)NO,Potency,[1],inactive
same,Potency,[6],inactive
Nc1ccc(S(=O)(=O)NCc2ccccc2)cc1,Potency,[1],inactive
OC[C@H]1O[C@@H]2O[C@H]3[C@H](O)[C@@H](O)[C@@H](O[C@H]4[C@H](O)[C@@H](O)[C@@H](O[C@H]5[C@H](O)[C@@H](O)[C@@H](O[C@H]6[C@H](O)[C@@H](O)[C@@H](O[C@H]7[C@H](O)[C@@H](O)[C@@H](O[C@H]8[C@H](O)[C@@H](O)[C@@H](O[C@H]1[C@H](O)[C@H]2O)O[C@@H]8CO)O[C@@H]7CO)O[C@@H]6CO)O[C@@H]5CO)O[C@@H]4CO)O[C@@H]3CO,Potency,[1],inactive
same,Potency,[6],inactive
O=C1OC(CN2CCOCC2)CN1/N=C/c1ccc([N+](=O)[O-])o1 (stereo not given),Potency,[1],inactive
O=C(NCCc1c[nH]c2ccccc12)c1cccnc1,Potency,[1],inactive
CC(=O)OCC1=C(C(=O)O)N2C(=O)[C@@H](NC(=O)CSc3ccncc3)[C@H]2SC1,Potency,[1],inactive
same,Potency,[6],inactive
